Hits are enriched below; roughly 12% of the tested compounds scored in any of these assays.
G9a inh – blocks human histone lysine methyltransferase G9a | Potency, µM (doses to about 102 µM), hits mostly inhibitors | AID 504332 | 350,000 tested, 8.8% active | G9a H3K9 monomethylation, AlphaScreen, 2 h; further: nearly all actives have a fitted effect of over 75% in size
Target sequence (Q96KQ7 913-1193 limits assumed): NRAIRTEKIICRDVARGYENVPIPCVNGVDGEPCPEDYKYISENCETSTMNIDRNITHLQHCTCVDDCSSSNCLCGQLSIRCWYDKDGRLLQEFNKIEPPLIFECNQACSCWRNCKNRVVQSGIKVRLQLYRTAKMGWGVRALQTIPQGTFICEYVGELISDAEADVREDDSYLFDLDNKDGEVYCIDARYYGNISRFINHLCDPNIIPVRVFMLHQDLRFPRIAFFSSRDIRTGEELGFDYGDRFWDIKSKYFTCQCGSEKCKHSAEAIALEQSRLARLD
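Compounds were preincubated with 20 nM G9a for 15 min, after which biotinylated H3K9 peptide (500 nM) and SAM (20 uM) started a 2 h room-temperature reaction. Monomethylated product was quantified by antibody-based AlphaScreen chemiluminescence.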
JMJD2A Tudor – blocks the human JMJD2A Tudor domain; 390,000 tested, 4.4% active; O75164; AID 504339; AlphaScreen JMJD2A-Tudor / H3K4me3 peptide binding; Potency, µM (doses to about 114 µM), most hits filed as inhibitors; further: nearly all actives have a fitted effect of over 50% in size
BAZ2B inh – inhibitors of human BAZ2B bromodomain; Q9UIF8; 360,000 tested, 4.4% active; Potency, µM (series often up to 114 µM), hits mostly inhibitors; AlphaScreen BAZ2B-H3K14Ac peptide displacement; further: nearly all actives have a fitted effect of over 60% in size
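Multi-concentration screen (max 110 uM) measuring displacement of acetylated histone H3 peptide from BAZ2B by AlphaScreen, using 50 nM protein, 50 nM peptide and 10 ug/mL streptavidin donor plus Ni-chelate acceptor beads.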
Sfp PPTase inh – blocks B. subtilis Sfp PPTase activity; Biochemical Sfp PPTase activity, qHTS; Potency, µM, usual class: inhibitors; 310,000 tested, 3.5% active;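 further: the enzyme is Sfp with the accession as filed and its product quenches rhodamine fluorescence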
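Fluorescence-quenching assay with 15 nM Sfp, 5 uM rhodamine-CoA and 12.5 uM BHQ-2-labelled ybbR peptide in pH 7.6 Hepes/MgCl2 buffer. Enzyme was pre-incubated with compound for 15 min at room temperature. Rate was taken from the 30-min fluorescence change (525/598 nm).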
HP1b chromo inh – blocks HP1-beta chromodomain binding to methylated histone tails | AlphaScreen HP1-beta / biotin-H3K9me3 peptide binding | Potency, µM (top dose mostly 114 µM), usual class: inhibitors | 390,000 tested, 0.56% active; further: nearly all actives have a fitted effect of over 70% in size
Target sequence (P83916 whole entry, looked up): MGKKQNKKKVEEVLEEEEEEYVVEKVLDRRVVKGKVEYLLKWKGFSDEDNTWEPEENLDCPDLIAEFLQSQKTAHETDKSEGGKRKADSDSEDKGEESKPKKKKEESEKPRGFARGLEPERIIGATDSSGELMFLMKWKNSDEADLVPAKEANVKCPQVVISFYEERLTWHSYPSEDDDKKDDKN
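Compound inhibition of the preformed complex between 50 nM HP1-beta and 50 nM biotinylated H3K9me3 peptide was read by AlphaScreen. Buffer was PBS pH 7.4 with 0.01% Tween-20. Incubations ran 30 min at room temperature, with 10 ug/mL donor/acceptor beads.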
Each line names hits and unclear results; the compound was inactive in the other large screens; ! = not confirmed by another sample. The call rests on the fitted dose curve; in most records, active means well fitted curve in the direction sought with a large enough effect; inconclusive means small, poorly fitted or top-dose-only effect, or another doubt; inactive means no such curve, though single readings can be large; an effect the other way counts as inactive or inconclusive.

CN(Cc1ccccc1)C1=CC(=[N+]2CCCC2)CC(C)(C)C1	G9a inh inconclusive, JMJD2A Tudor 8.9µM, HP1b chromo inh inconclusive
COc1cccc([C@@H]2Oc3ccc(Br)cc3C(=O)[C@H]2OC(=O)NCc2ccco2)c1	none (no result: G9a inh, JMJD2A Tudor, BAZ2B inh, HP1b chromo inh)
Cc1ccc2scc(N3CCN(c4ccccc4)CC3)c(=O)c2c1	G9a inh inconclusive, JMJD2A Tudor 44.7µM, BAZ2B inh inconclusive (no result: Sfp PPTase inh)
O=C(Nc1ccc(C(=O)O)cc1)/C(=C\c1ccco1)NC(=O)c1ccco1	G9a inh 50µM
C(=N\Nc1nncc2ccccc12)/c1ccccn1	JMJD2A Tudor 79.4µM, BAZ2B inh 25.1µM
CN1CCc2c(c3cnc4cc(Cl)ccc4c3n2C)C1	none (no result: G9a inh, BAZ2B inh, Sfp PPTase inh)
O=C(COc1cccc(Br)c1)N/N=C1\CCSC1	JMJD2A Tudor 71µM
C/C(=N/NC(=O)c1ccccn1)c1c[nH]c2ccccc12	G9a inh inconclusive, BAZ2B inh 50µM
COc1ccc(NC(=O)Cn2c(=O)n(CCc3ccccc3)c(=O)c3sc4ccccc4c32)cc1	none (no result: Sfp PPTase inh)
COc1ccc(NCC(=O)Nc2ccc(Br)cc2F)c(OC)c1	JMJD2A Tudor 56µM, BAZ2B inh 40µM, HP1b chromo inh inconclusive (no result: G9a inh)
Cc1ccc(S(=O)(=O)N(C)C)cc1NC(=O)c1cc(-c2ccco2)nc2ccccc12	G9a inh 40µM, JMJD2A Tudor inconclusive, BAZ2B inh inconclusive
Cc1cc(C)nc(N/N=C/C=C/c2ccccc2)n1	G9a inh 50µM
Cc1cccc(/N=C/c2c(O)c3ccccc3oc2=O)n1	none
COc1ccc(Cl)cc1NC(=O)c1ccc2c(SCC(=O)O)c3c(nc2c1)CCCC3	G9a inh 50µM, HP1b chromo inh inconclusive
CS(=O)(=O)c1ccc(Cl)c(NC(=O)Cc2ccsc2)c1	none
CCCSS/C(CCO)=C(/C)N(C=O)Cc1cnc(C)nc1N	G9a inh inconclusive, Sfp PPTase inh 56µM (no result: JMJD2A Tudor, BAZ2B inh, HP1b chromo inh)
CCN1C(=O)N/C(=C/c2ccc(C)o2)C1=O	G9a inh inconclusive
CCOc1cccc(C(=O)Nc2cc(-c3nn4c(C)nnc4s3)ccc2C)c1	none
CN1CCc2cccc3c2C1Cc1ccc(O)c(O)c1-3 (configuration not stated)	G9a inh 1.89µM!, JMJD2A Tudor 39.8µM, BAZ2B inh inconclusive, Sfp PPTase inh 56.2µM!, HP1b chromo inh inconclusive
CCC(C)[C@H](NC(=O)N1CCN(C)CC1)C(=O)OC (some centres not stated)	none
CC(NC(=O)CCNC(=O)N1CCn2c1nc1ccccc12)c1ccccc1 (configuration not stated)	none
CCOc1ccc(N=Nc2c(=O)[nH]n3c(=O)cc(C)[nH]c23)cc1	G9a inh inconclusive, JMJD2A Tudor 56µM, BAZ2B inh 50µM
CCC1(C(=O)OC)NC(c2ccco2)C2C(=O)N(c3ccccc3)C(=O)C21 (configuration not stated)	none
O=C(CCCn1c(SCC(=O)NC2CCCCC2)nc2ccccc2c1=O)NCC1CCCO1 (configuration not stated)	none
C=CCn1c(CSc2nnc(-c3ccccc3)n2C)n[nH]c1=S	JMJD2A Tudor 10µM, Sfp PPTase inh inconclusive (no result: G9a inh)
Cc1cccc(N2CCN(C(=O)C3CCN(C(=O)c4cc5sccc5n4C)CC3)CC2)c1C	G9a inh inconclusive, JMJD2A Tudor inconclusive, BAZ2B inh 22µM (no result: Sfp PPTase inh)
C=CCOc1ccc2c(=O)n(C)c3ccccc3c2c1	none (no result: G9a inh, BAZ2B inh)
O=C(C1CC1)N1CCN(Cc2ccccc2)CC1	none (no result: G9a inh, BAZ2B inh, Sfp PPTase inh)
COc1cccc(NC(=O)CN(C)CC(=O)NCc2ccco2)c1	none (no result: Sfp PPTase inh)
CN(C(=O)CSc1nnc(NCc2ccccc2)s1)C1CCS(=O)(=O)C1 (configuration not stated)	G9a inh 50µM
COc1ccc(C(=O)/C=C/Nc2cccc(O)c2)cc1	G9a inh 39.8µM
CCOCCSc1c(C)cnc2c1c(=O)n(C)c(=O)n2C	G9a inh 13µM (no result: Sfp PPTase inh)
COC(=O)c1ccc(C(NC(=O)OCc2ccccc2)/C(=C/[C@@H](C)C(=O)N(C)C)c2cccnc2)cc1 (some centres not stated)	none (no result: G9a inh, JMJD2A Tudor, BAZ2B inh, HP1b chromo inh)
Cc1cc(C=C(C#N)C#N)c(C)n1-c1ccccc1	none
Cc1noc(C)c1CC(=O)Nc1ccc2c(c1)OCO2	none (no result: Sfp PPTase inh)
CCOc1ccc(NC(=O)c2ccc(F)c(S(=O)(=O)N(Cc3ccc(C(=O)OC)cc3)Cc3ccc(OC)c(OC)c3)c2)cc1	none (no result: Sfp PPTase inh)
COc1ccc(N2CCN(C(=O)COc3cccc4ccccc34)CC2)cc1	JMJD2A Tudor 32µM, BAZ2B inh 11µM, HP1b chromo inh inconclusive (no result: G9a inh)
O=[N+]([O-])c1ccc(Cl)c(S(=O)(=O)Nc2ccc(S(=O)(=O)N3CCOCC3)cc2)c1	G9a inh 45µM
COc1ccc(NC(=O)Cn2c(=O)n(CCC(=O)NCCc3ccc(OC)c(OC)c3)c(=O)c3ccccc32)cc1Cl	none (no result: Sfp PPTase inh)
CN(C1CCS(=O)(=O)C1)S(=O)C12CC3CC(CC(C3)C1)C2 (configuration not stated)	G9a inh 11µM
CN(C)c1ccc(S(=O)(=O)NCC(=O)OCC(=O)Nc2cccc(Cl)c2)cc1[N+](=O)[O-]	G9a inh 56.2µM, JMJD2A Tudor inconclusive, BAZ2B inh inconclusive
COc1ccc(NC(=O)CC2Oc3ccc(C)cc3NC2=O)cc1Cl (configuration not stated)	none (no result: Sfp PPTase inh)
O=C(COc1cccc2ccccc12)N1CCN(c2ccccc2)CC1	G9a inh inconclusive, JMJD2A Tudor inconclusive, Sfp PPTase inh inconclusive
CCc1ccc(NC(=O)CN2C(C(=O)OC)=C(c3ccccc3)c3ccccc3S2(=O)=O)cc1	none (no result: Sfp PPTase inh)
Cn1c(=O)c2[nH]c(CNCc3ccccc3Cl)nc2n(C)c1=O	none
CCOC(=O)c1cc(-c2ccccc2)n(CCC(=O)N2CCN(c3ccc(OC)cc3)CC2)c1C	G9a inh inconclusive, JMJD2A Tudor inconclusive, BAZ2B inh 25µM, HP1b chromo inh inconclusive
O=c1[nH]nc(Cc2ccc(-c3cccc(Cl)c3)o2)c2ccccc12	G9a inh inconclusive
CC1Oc2ccccc2N(CC(=O)Nc2ccc(F)cc2)C1=O (configuration not stated)	none
CCC(=O)Nc1ccc2c(c1)ncn2-c1ccccc1OC	G9a inh 45µM
CC(C)(C)c1ccc(OCc2cc(=O)n3c4c(sc3n2)CCCC4)cc1	none (no result: Sfp PPTase inh)
COC(=O)c1c(NC(=S)NNS(=O)(=O)c2ccc(OC)cc2OC)sc2c1CCCCCC2	none
O=C(Nc1cccc(S(=O)(=O)N2CCOCC2)c1)c1c2c(nc3ccccc13)CCC2	G9a inh 22.4µM, BAZ2B inh inconclusive

Screening data from PubChem BioAssay.
